Results reported in PubChem BioAssay.
Active and inactive are the calls of the source.

Key:
[1] = binders of probe aFSTL3 on microarray, primary screen, stem cell growth factor project, biochemical, small-molecule microarray, fluorescence 635/667 (AID 1064); details: higher = more signal;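 also: measures binding of the biotinylated anti-FSTL3 antibody to printed compounds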
[2] = binders from COS7 lysate, DM2A8 probe, primary screen, torsin A project, cell lysate, small-molecule microarray, fluorescence 635/667 (AID 1065); details: higher = more signal, COS7 lysate expressing mutant human TOR1A
[3] = binders of probe aFGF2 on microarray, primary screen, stem cell growth factor project, biochemical, small-molecule microarray, fluorescence 635/667 (AID 1067); details: higher = more signal;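 also: measures binding of biotinylated aFGF2 protein to printed compounds on slides; z-score merges feature fluorescence and signal-to-noise across triplicate slides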
[4] = binders of probe aFGF10 on microarray, primary screen, stem cell growth factor project, biochemical, small-molecule microarray, fluorescence 635/667 (AID 1071); details: higher = more signal;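 also: score merges 667 nm spot intensity and signal to noise from triplicate slides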
[5] = molecular target: Neurogenic locus notch homolog protein 2 (Homo sapiens) (UniProt Q04721); assay: Notch2 binders on small-molecule microarrays, primary screen, biochemical, small-molecule microarray, 635 nm fluorescence, stem cell growth factors (AID 1073); details: Notch2 binding, higher = more signal
Neurogenic locus notch homolog protein 2 (Homo sapiens), sequence (Q04721 whole entry, looked up, canonical isoform): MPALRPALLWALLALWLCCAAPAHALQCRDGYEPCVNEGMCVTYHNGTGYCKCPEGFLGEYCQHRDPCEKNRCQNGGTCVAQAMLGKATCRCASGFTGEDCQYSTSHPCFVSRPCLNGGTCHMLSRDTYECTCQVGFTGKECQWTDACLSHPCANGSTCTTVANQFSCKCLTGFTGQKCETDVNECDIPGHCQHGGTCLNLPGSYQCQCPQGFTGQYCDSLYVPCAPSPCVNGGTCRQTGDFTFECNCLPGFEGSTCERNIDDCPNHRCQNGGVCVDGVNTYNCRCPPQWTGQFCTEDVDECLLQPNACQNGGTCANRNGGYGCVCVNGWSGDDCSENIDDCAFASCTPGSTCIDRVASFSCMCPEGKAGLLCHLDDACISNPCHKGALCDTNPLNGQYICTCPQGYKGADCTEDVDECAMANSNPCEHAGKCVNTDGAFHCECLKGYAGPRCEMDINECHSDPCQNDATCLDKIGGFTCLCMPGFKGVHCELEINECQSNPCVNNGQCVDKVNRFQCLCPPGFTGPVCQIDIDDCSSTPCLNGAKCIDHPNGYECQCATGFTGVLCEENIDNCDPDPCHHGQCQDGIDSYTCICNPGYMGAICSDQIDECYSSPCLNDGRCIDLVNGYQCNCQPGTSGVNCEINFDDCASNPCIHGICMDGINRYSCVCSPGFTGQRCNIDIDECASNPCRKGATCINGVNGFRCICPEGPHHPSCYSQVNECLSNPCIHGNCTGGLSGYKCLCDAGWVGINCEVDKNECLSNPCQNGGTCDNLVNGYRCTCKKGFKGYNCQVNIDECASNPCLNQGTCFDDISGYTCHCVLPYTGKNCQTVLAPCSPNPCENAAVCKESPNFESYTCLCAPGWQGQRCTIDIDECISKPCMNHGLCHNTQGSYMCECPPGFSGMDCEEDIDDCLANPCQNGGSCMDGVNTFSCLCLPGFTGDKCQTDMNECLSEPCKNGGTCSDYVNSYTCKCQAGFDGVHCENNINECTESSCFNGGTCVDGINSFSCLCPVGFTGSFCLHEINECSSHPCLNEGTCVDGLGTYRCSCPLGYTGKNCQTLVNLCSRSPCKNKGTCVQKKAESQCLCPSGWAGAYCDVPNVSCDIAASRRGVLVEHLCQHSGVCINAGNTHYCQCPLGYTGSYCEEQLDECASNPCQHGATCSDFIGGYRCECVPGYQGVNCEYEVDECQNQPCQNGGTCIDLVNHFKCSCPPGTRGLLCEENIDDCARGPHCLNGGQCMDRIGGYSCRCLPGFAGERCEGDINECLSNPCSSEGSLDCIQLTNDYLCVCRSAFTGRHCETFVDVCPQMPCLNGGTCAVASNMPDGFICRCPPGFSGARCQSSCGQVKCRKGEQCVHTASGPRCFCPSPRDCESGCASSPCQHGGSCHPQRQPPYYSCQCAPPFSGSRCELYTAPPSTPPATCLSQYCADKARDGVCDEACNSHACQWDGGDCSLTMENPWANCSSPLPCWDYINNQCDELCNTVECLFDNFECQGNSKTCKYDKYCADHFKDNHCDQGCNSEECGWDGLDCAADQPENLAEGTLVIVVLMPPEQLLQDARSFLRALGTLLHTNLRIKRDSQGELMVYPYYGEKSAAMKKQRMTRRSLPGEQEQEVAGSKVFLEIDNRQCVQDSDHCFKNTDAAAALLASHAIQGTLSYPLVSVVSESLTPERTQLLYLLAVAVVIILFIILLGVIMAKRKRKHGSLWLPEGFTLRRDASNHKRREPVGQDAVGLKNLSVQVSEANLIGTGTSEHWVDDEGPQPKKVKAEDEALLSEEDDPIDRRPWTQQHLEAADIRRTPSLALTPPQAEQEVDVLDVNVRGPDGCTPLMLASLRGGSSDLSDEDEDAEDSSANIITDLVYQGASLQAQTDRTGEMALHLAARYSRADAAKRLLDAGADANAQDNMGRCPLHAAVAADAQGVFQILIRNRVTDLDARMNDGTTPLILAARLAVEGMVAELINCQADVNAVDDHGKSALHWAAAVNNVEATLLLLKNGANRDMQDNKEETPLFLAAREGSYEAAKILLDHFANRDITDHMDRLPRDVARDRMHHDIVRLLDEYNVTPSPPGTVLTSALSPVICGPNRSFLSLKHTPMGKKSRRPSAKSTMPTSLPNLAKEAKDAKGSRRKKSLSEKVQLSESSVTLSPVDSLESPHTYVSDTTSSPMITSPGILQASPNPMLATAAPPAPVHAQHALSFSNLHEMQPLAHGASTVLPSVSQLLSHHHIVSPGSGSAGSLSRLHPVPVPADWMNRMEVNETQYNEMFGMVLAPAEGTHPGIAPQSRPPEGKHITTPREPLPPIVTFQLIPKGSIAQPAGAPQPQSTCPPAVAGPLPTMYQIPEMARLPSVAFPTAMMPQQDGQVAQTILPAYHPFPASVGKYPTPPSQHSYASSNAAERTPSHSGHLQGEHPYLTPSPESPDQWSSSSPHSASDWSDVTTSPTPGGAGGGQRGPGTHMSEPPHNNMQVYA

[6] = molecular target: Pro-neuregulin-1, membrane-bound isoform (Homo sapiens) (UniProt Q02297); assay: NRG1 binders on small-molecule microarrays, primary screen, psychiatric disease protein project, biochemical, small-molecule microarray, fluorescence 635/667 (AID 1075); details: NRG1 binding, 635 nm fluorescence, higher = more signal;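 also: score combines 667 nm spot fluorescence with signal to noise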
Pro-neuregulin-1, membrane-bound isoform (Homo sapiens), sequence (Q02297 whole entry, looked up, the tested form may be a part, canonical isoform): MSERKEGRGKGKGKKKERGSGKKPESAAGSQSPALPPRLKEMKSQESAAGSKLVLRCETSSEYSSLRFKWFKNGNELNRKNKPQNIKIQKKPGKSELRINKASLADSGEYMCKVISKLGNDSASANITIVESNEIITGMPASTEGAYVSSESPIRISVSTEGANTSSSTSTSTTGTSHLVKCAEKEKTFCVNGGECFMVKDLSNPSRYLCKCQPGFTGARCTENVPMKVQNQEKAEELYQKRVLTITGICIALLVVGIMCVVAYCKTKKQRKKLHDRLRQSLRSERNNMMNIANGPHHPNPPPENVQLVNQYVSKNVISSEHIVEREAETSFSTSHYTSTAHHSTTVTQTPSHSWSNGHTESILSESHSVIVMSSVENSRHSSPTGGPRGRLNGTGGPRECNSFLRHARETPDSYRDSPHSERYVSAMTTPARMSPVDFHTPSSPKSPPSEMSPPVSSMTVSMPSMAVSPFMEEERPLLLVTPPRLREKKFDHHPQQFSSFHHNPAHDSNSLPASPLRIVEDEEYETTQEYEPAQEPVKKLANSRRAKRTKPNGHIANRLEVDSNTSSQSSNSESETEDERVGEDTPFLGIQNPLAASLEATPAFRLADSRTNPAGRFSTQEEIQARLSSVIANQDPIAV

[7] = test system: Neuregulin-1 EGF-like domain; assay: binders of neuregulin-1 EGF-like domain, primary screen, biochemical, small-molecule microarray, 635 nm fluorescence (AID 1081); details: small-molecule microarray binding, higher = more signal;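 also: binding of the protein to compounds printed on small-molecule microarray slides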
[8] = FRG1 promoter luciferase signal modulators, primary screen, FRG1 inhibition for FSHD, cell-based, C2C12 myotubes, firefly/Renilla luciferase, luminescence (AID 1084); details: higher = more signal, called active from +8 up or from −8 down
[9] = binders of probe aFST on microarray, primary screen, stem cell growth factor project, biochemical, small-molecule microarray, fluorescence 635/667 (AID 1086); details: higher = more signal;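 also: score merges 667 nm fluorescence with signal-to-noise of each printed compound spot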
[10] = binders of probe aHhip on microarray, primary screen, stem cell growth factor project, biochemical, small-molecule microarray, fluorescence 635/667 (AID 1087); details: higher = more signal;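 also: score merges spot fluorescence at 667nm with spot signal to noise ratio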
[11] = test system: PRMT1 (protein arginine N-methyltransferase 1); assay: PRMT1 binders on small-molecule microarrays, primary screen, biochemical, small-molecule microarray, 635 nm fluorescence (AID 1088); details: small-molecule microarray binding, higher = more signal;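 also: binding of Prmt1 protein to compounds spotted on small-molecule microarray slides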
[12] = yeast growth modulation, basal conditions, primary screen, YJM789 clinical isolate, OD600, 24 h (AID 1089);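 also: growth of clinical yeast isolate S. cerevisiae YJM 789 seeded 1000 cells per well; test concentration not given here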; details: S. cerevisiae YJM789 growth, higher = more signal, called active from +8 up or from −8 down
[13] = fission yeast growth modulation, primary screen, strain 972, OD600, 24 h, no modulator (AID 1090);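 also: basal condition with compound alone and no growth modifier present; test concentration not given here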; details: S. pombe 972 growth, higher = more signal, called active from +8 up or from −8 down
[14] = S. cerevisiae growth modulation with rapamycin, primary screen, strain BY4716, OD600, 96 h (AID 1091); details: higher = more signal, called active from +8 up or from −8 down; also: test concentration not given here
[15] = molecular target: Torsin-1A-interacting protein 2 (Homo sapiens) (UniProt Q8NFQ8); assay: LULL1 binders on small-molecule microarray, primary screen, cell lysate, human LULL1 lysate, 635/667 nm fluorescence (AID 1092); details: hLULL1 lysate binding, 635 nm fluorescence, higher = more signal;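 also: probe is lysate of COS7 cells overexpressing human LULL1; score merges per-feature 667 nm fluorescence with signal-to-noise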
Torsin-1A-interacting protein 2 (Homo sapiens), sequence (Q8NFQ8 whole entry, looked up): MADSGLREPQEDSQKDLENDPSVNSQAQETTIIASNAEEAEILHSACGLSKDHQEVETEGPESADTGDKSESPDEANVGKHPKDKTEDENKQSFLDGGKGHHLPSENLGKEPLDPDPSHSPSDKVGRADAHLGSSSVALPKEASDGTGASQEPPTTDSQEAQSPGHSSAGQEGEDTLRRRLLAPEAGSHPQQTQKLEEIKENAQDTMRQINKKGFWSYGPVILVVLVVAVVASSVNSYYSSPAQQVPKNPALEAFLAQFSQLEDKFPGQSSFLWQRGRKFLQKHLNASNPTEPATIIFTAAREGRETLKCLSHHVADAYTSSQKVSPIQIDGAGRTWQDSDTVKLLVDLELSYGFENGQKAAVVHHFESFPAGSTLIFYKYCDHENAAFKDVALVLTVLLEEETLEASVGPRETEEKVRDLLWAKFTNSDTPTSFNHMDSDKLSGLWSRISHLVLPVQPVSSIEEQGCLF

[16] = E. coli growth modulation, two-sided OD650, primary screen, E. coli filamentation project, strain DRC41, 24 h (AID 1093); details: OD650, 24 h, higher = more signal, called active from +8 up or from −8 down;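 also: MC1000 strain lacking acrAB efflux and sulA so SOS filamentation is blocked; test concentration not given here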
[17] = small-molecule microarray binders of probe aLefty2, primary screen, biochemical, biotinylated probe, 635/667 nm fluorescence (AID 1094); details: higher = more signal;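 also: score merges spot fluorescence near 667 nm with spot signal-to-noise ratio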
[18] = test system: Noggin (protein binding on small-molecule microarray); assay: Noggin binders on small-molecule microarray, primary screen, biochemical, 635/667 nm fluorescence (AID 1095); details: 635 nm fluorescence, higher = more signal;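 also: score merges 667 nm feature fluorescence with signal to noise over triplicate slides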
[19] = molecular target: Neurogenic locus notch homolog protein 3 (Homo sapiens) (UniProt Q9UM47); assay: NOTCH3 binders on small-molecule microarray, primary screen, biochemical, 635/667 nm fluorescence (AID 1096); details: NOTCH3 binding, 635 nm fluorescence, higher = more signal
[20] = small-molecule microarray binders of probe aEGFR, primary screen, biochemical, biotinylated probe, 635/667 nm fluorescence (AID 1097); details: higher = more signal;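 also: probe is a biotinylated anti-EGFR antibody binding compounds printed on slides; score combines fluorescence near 667 nm and signal to noise of each spot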

Row | Structure (SMILES) | composite z-score [1] | composite z-score [2] | composite z-score [3] | composite z-score [4] | composite z-score [5] | composite z-score [6] | composite z-score [7] | z-score [8] | composite z-score [9] | composite z-score [10] | composite z-score [11] | z-score [12] | z-score [13] | z-score [14] | composite z-score [15] | z-score [16] | composite z-score [17] | composite z-score [18] | composite z-score [19] | composite z-score [20]
1 | CCOC(=O)C1=CCN(S(=O)(=O)c2ccc(C)cc2)C1c1ccccc1 (stereo not given) | -0.0137 | 0.229 | -0.0232 | 0.535 | 1.5 | 1.44 | 1.2 | -0.158 (inactive) | 0.439 | 0.113 | 1.03 | -1.76 (inactive) | -0.849 (inactive) | 0.318 (inactive) | 2.93 | -0.4 (inactive) | 0.38 | 0.216 | 0.821 | 0.227
2 | C=CCN1C(=O)[C@]2(O[C@H](CCO)[C@@H]([Si](C)(C)c3ccc(OC)cc3)[C@@H]2C)c2cc(NC(=O)c3ccc(OC)cc3)ccc21 | -0.429 | 0.421 | -0.105 | 0.3 | 0.384 | 0.686 | 1.09 | -3.52 (inactive) | 0.346 | -0.204 | 1.5 | 0.405 (inactive) | -1.91 (inactive) | 2.89 (inactive) | 0.739 | 0.577 (inactive) | -0.166 | 1.62 | 0.924 | -0.111
3 | CCN(CC)c1ccc(N2CC=CC34O[C@@H]5/C=C\CCC(C)OC(=O)C5[C@H]3C(=O)N(C(C)CO)[C@@H]4C2=O)cc1 (stereo not given in full) | -0.0462 | -0.362 | -0.116 | -0.244 | -1.06 | 0.168 | -0.527 | 0.355 (inactive) | -0.293 | -0.652 | 0.41 | 0.217 (inactive) | -1.41 (inactive) | -0.0932 (inactive) | -0.139 | 1.13 (inactive) | -0.149 | 0.07 | -0.419 | -0.206
4 | COc1cc(NN2C(C(O)C3CCCCC3)C=CC3C(=O)N(c4ccccc4)C(=O)C32)cc(OC)c1OC (stereo not given) | 1.44 | -0.28 | -0.116 | 0.56 | 1.7 | 1.67 | 1.18 | 0.374 (inactive) | 0.964 | -0.202 | 0.955 | 0.93 (inactive) | 1.06 (inactive) | 0.408 (inactive) | 3.25 | -1.24 (inactive) | 0.167 | -0.273 | 1.07 | -0.0068
5 | CCOC(=O)C[C@H]1[C@H](OC(=O)c2ccc(-c3ccccc3)cc2)[C@@H](NC(=O)CC(C)C)c2cc(OCCCO)ccc2N1C(=O)c1ccccc1 | -0.308 | -0.288 | -0.0236 | 0.311 | 0.623 | -0.037 | 0.648 | -0.165 (inactive) | 0.547 | -0.217 | 0.468 | 0.72 (inactive) | 1.4 (inactive) | 1.38 (inactive) | 1.49 | -0.513 (inactive) | -0.107 | 0.49 | 0.952 | 0.048
6 | CC(=O)N1CC(C(O)C2C=CC3C(=O)NC(=O)C3N2Nc2ccc(Cl)cc2Cl)c2ccccc21 (stereo not given) | 0.856 | -0.0312 | 0.203 | 0.925 | 1.28 | 1.7 | 0.727 | 0.425 (inactive) | 0.496 | 0.0854 | 0.825 | 1.14 (inactive) | 0.734 (inactive) | 1.81 (inactive) | 2.74 | -0.948 (inactive) | 0.131 | -0.575 | 0.91 | -0.0594
7 | CC(C)C(=C=CC[C@@H](O)c1cccc(OCCO)c1)C[C@@H](O)COCc1ccccc1 | -0.0972 | -0.254 | -0.0835 | 0.45 | -0.554 | -0.0802 | -0.547 | -2.12 (inactive) | 0.182 | -0.188 | 0.566 | -0.978 (inactive) | -1.55 (inactive) | -0.845 (inactive) | 0.493 | 1.61 (inactive) | -0.133 | 0.573 | 0.541 | -0.203
8 | C=C/C=C/[C@@H]1C(=C)CN([C@@H](Cc2ccccc2)C(=O)OC)[C@H]1[C@@H](O)Cc1ccccc1 | -0.252 | 0.814 | -0.109 | 0.34 | 0.186 | 0.404 | 1 | -0.661 (inactive) | 0.101 | -0.0645 | 1.44 | -0.03 (inactive) | -1.63 (inactive) | 0.415 (inactive) | 1.57 | 0.85 (inactive) | -0.0975 | 0.0905 | 0.731 | -0.0228
9 | CCCC=C(CCC)[C@@H](NS(=O)(=O)c1cccc2cccnc12)c1ccc(-c2ccccc2)cc1 | -0.245 | 0.185 | 0.103 | 0.91 | 1.66 | 1.08 | 0.898 | 2 (inactive) | 1.41 | -0.0417 | 1.55 | -0.221 (inactive) | 0.114 (inactive) | 0.638 (inactive) | 3.61 | -0.701 (inactive) | 0.104 | 1.07 | 1.06 | 0.06
10 | CCCCCCCCCCC(O)C1C=CC2C(=O)N(C)C(=O)C2N1Nc1cc(OC)c(OC)c(OC)c1 (stereo not given) | 0.736 | -0.157 | -0.194 | -0.873 | -0.717 | 0.55 | -0.199 | 0.507 (inactive) | 0.0296 | -0.21 | -0.415 | 0.692 (inactive) | 0.134 (inactive) | -1.17 (inactive) | 1.54 | -1.74 (inactive) | -0.161 | -1.3 | -0.713 | -0.189
